# Rows were chosen to be rich in hits. Some 21% of all compounds tested hit in one or more screens of this group.
# Cycloheximide cs: Cycloheximide Counterscreen for Small Molecule Inhibitors of Shiga Toxin | cell reporter, cycloheximide protein synthesis inhibition counterscreen | 300,000 compounds, 12% hits | max response, % | AID 2314, 2010; in the data active = max response mostly above about 13%, no sharp cut-off; inactive = mostly below about 14%; also: read at 38.3 µM for the half of the compounds with a filed dose
# Pf growth 48h: Primary qHTS for delayed death inhibitors of the malarial parasite plastid, 48 hour incubation | 310,000 compounds, 5.9% hits | P. falciparum luciferase growth in erythrocytes, 48 h | Potency, µM (highest dose often 28.7 µM), hits mostly inhibitors
#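 Luminescence readout; reporter = integrated firefly luciferase in P. falciparum. RBC culture at 2% hematocrit, 0.1% parasitemia final, 37 C/5% CO2; decreased signal taken as growth inhibition.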
# NS1 function inh: qHTS Assay for Inhibitors of Influenza NS1 Protein Function; Potency, µM (series often up to 46.1 µM); 270,000 compounds, 0.4% hits; AID 2326, 2010; calls by dose curve; also: actives are rising curves; nearly all actives have a fitted effect of over 50% in size
#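 Growth recovery, yeast-based: influenza A NS1 expressed in S. cerevisiae causes slow growth, and suppressors are detected by OD600. The parent strain without NS1 is used as positive control.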
# Pf growth 96h: Primary qHTS for delayed death inhibitors of the malarial parasite plastid, 96 hour incubation | P. falciparum luciferase reporter growth, 96 h | Potency, µM (doses to about 28.7 µM), actives largely listed as inhibitors | 320,000 compounds, 6.9% hits
#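 Cell-based qHTS: luciferase-tagged P. falciparum in erythrocytes (2% hematocrit, 0.05% parasitemia final) incubated with compounds for 96 hours, 37 C, 5% CO2; luciferase detection reagent then added and luminescence measured.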
# Shiga toxin inh: A qHTS for Small Molecule Inhibitors of Shiga Toxin. inhibition, % at 38.7 µM. Vero cells, Shiga toxin protein synthesis inhibition reporter. 290,000 compounds, 9.2% hits; in the data active = inhibition mostly above about 28%, no sharp cut-off; inactive = mostly below about 43%
# A number is an active result; - = inactive; ? = inconclusive; . = not tested or not shown. Unless noted, calls follow the shape of the dose curve; as a rule, active = well fitted inhibition curve with a large enough effect; inconclusive = small, poorly fitted or top-dose-only effect, or another doubt; inactive = no such curve, though single readings can be large or run the other way.
SMILES,Cycloheximide cs,Pf growth 48h,NS1 function inh,Pf growth 96h,Shiga toxin inh
CCOC(=O)N1CCN(c2ccc(C(F)(F)F)cn2)CC1,20,-,-,?,-
CCC(C)(C)n1nnnc1C(c1ccc2ncccc2c1)N1CCCC(C)C1 (stereo unspecified),-,?,-,10µM,-
CCN(CC)CCCNC(=S)N(Cc1cccnc1)Cc1cc2cccc(C)c2[nH]c1=O,-,?,-,?,-
CCCCCCCCOC(=O)CCc1c(C)[nH]c(=S)[nH]c1=O,-,?,-,-,-
COc1cccc(C(=O)NCCSCc2ccccc2Cl)c1,13,?,-,-,-
CCC1Oc2ccccc2N(CC(=O)NCC2CCCO2)C1=O (stereo unspecified),-,-,-,-,-
Cc1cccc(NC(=O)c2ccccc2Br)n1,-,.,-,12µM,-
COc1ccc(S(=O)(=O)N(C)CC(=O)Nc2ccc3c(c2)OCO3)cc1OC,7.8,-,-,-,-
CCc1noc(C)c1C(=O)N1CCCC(CCC(=O)NCc2cccc(OC)c2)C1 (stereo unspecified),-,-,-,-,-
CC1CCN(S(=O)(=O)c2ccc3c(c2)CCC(=O)N3CC(=O)Nc2cccc(C#N)c2)CC1,.,12µM,.,?,.
COCc1cc(C)nc(SCC(=O)Nc2ccc(N3CCOCC3)cc2)c1C#N,-,-,-,-,-
CC(=O)Nc1cccc(NC(=O)c2c(-c3ccccc3Cl)noc2C)c1,-,-,-,-,-
CCOC(=O)c1cc2c(=O)[nH]ccc2nc1C(F)(F)F,-,?,-,6.6µM,-
CCS(=O)(=O)CCSc1nc2ccccc2o1,-,-,-,-,-
N/C(CN1CCCC1=O)=N\O,-,.,-,-,-
O=C(CNC(=O)c1ccc(S(=O)(=O)N2CCCC2)cc1)N/N=C/c1c(Cl)cccc1Cl,-,-,-,-,-
CCOc1ccc(N2CC(C(=O)NCCc3ccccc3)CC2=O)cc1 (stereo unspecified),-,-,-,?,-
Cc1ccc(NC(=O)c2oc3ccccc3c2C)nc1,63.3,-,-,-,88.2
CCCCN(C(=O)c1cc2c(s1)CCCCC2)c1c(N)n(CC(C)C)c(=O)[nH]c1=O,.,?,.,-,.
CC(=O)N1CCc2cc(S(=O)(=O)CCC(=O)NCc3ccco3)ccc21,-,-,.,?,-
Cc1cc(-c2nnc(SCC(=O)Nc3ccc(C)c(C)c3)n2N)n[nH]1,-,-,-,?,-
OC(C#Cc1ccccn1)c1cccs1 (stereo unspecified),51,10µM,-,-,48
COc1ccc(C(=O)NNS(=O)(=O)c2ccccc2)cc1,17,-,-,?,-
Nc1nc2ccc(O)cc2s1,-,-,-,10µM,-
CCOC(=O)C1=C(C)NC(=S)NC1c1ccc(-c2ccc(Cl)cc2)o1 (stereo unspecified),-,?,-,7.4µM,-
SMILES,Cycloheximide cs,Pf growth 48h,NS1 function inh,Pf growth 96h,Shiga toxin inh
CN(C(=S)Nc1ccc(Oc2ccccc2)cc1)C1CCCCC1,22.0,-,-,-,-
CCc1ccccc1NC1c2ccccc2C(=O)N1c1cc(C)ccn1 (stereo unspecified),-,13µM,-,-,-
O=C(Nc1ccsc1C(=O)O)c1ccccc1Cl,-,-,-,-,-
CC1CCC(NC(=O)CCNC(=O)c2ccccc2)CC1 (stereo unspecified),-,-,-,-,-
COc1ccccc1C(=O)NNC(=O)c1ccc(Cl)cc1,17,-,-,-,-
CNC(=O)c1c(NC(=O)c2ccc(S(=O)(=O)N3CCCC3)cc2)sc2c1CCN(C(C)C)C2,-,2.62µM,?,?,-
COCCNC(=O)CN(Cc1cccs1)C(=O)CCC(=O)Nc1nccs1,-,-,-,-,-
COc1ccc(CC(=O)NC(C)c2nnc(SCC(=O)c3ccc(Br)cc3)n2C)cc1 (stereo unspecified),-,.,-,?,-
CC(C)CN1C(=O)C(=Nc2cccnc2)c2ccccc21,-,-,-,-,-
COc1cc(Cl)ccc1OCc1cc(C(=O)N2CCC(N(C)C)C2)no1 (stereo unspecified),-,-,-,?,-
COc1cccc(C(=O)Nc2ccc3c(c2)CCCN3C(=O)c2cccs2)c1OC,26.2,?,-,-,49.0
Cc1ccc(C(=O)NCCCNC(=O)Cc2ccc(Cl)cc2)cn1,.,?,.,-,.
CCCC(=O)Nc1ccc(NC(=O)c2ccccn2)cn1,23,-,-,.,-
Cc1ccc(C(=O)Nc2ccc3nccnc3c2)cc1,24,-,-,-,48
O=C(CCn1nnc2ccccc21)NNC(=O)C1CCCCC1,-,-,.,-,-
c1ccc2nc3c(nc2c1)sc1nc2ccccc2n13,-,-,-,-,-
O=C(/C=C/c1ccc2c(c1)OCO2)N1CCN(c2n[nH]c(=O)[nH]c2=O)CC1,-,-,-,-,-
O=C(c1ccc(F)cc1F)N1CCCC(c2nc(-c3ccc(F)cc3)no2)C1 (stereo unspecified),16.9,-,-,-,-
Cc1nc(-c2cccc(NS(C)(=O)=O)c2)cs1,-,.,-,-,-
COc1ccc(C(=O)CSc2nc(C)cc(=O)[nH]2)cc1C,-,.,-,-,-
O=C(NCCN1CCOCC1)C(=O)NCC1OCCCN1S(=O)(=O)c1ccc(F)cc1 (stereo unspecified),-,-,-,?,-
O=C(NCCc1c[nH]c2ccccc12)c1ccco1,18.0,-,-,-,-
CCc1nc2ccccc2[nH]1,-,.,-,-,-
Cc1[nH]n(C(N)=S)c(=O)c1N=Nc1ccc([N+](=O)[O-])cc1Cl,14.3,-,-,-,-
c1ccc(-c2ccc(OCCOCCn3cncn3)cc2)cc1,35,-,-,-,57
SMILES,Cycloheximide cs,Pf growth 48h,NS1 function inh,Pf growth 96h,Shiga toxin inh
O=C(O/N=C\c1ccc(N2CCCCC2)c([N+](=O)[O-])c1)c1ccc(Cl)cc1Cl,-,-,-,-,-
COc1ccc(CNC(=O)c2ccc(NC(=O)C3CCCO3)cc2)cc1 (stereo unspecified),-,-,-,-,26
COc1ccc(CN2C(=O)C(Cc3ccccc3)Nc3ncnc(N4CCc5ccccc5C4)c32)cc1 (stereo unspecified),.,7.4µM,.,5.2µM,.
N#C/C(=C/c1ccc([N+](=O)[O-])cc1)C(=O)Nc1ccccc1O,62.4,-,-,-,74.3
COCCN(C(=O)CCN1C(=O)C2CC=CCC2C1=O)c1c(N)n(CC(C)C)c(=O)[nH]c1=O (stereo unspecified),.,-,.,-,.
FC(F)Sc1ccc(NC(=S)NC2CCCC2)cc1,38,-,.,-,64
O=C(O)CCc1ccc(-c2cccs2)n1NC(=O)c1ccco1,-,-,-,10µM,-
Cc1cccc2nc3c(nc12)CCCC3,-,-,-,-,-
COc1cc2c(cc1OC)C(C)N(C(=O)C1=NN(c3cccc(C)c3)C(=O)CC1)CC2 (stereo unspecified),-,?,-,?,-
Cc1cccc(NC(=O)c2cnccn2)c1,17,-,-,-,.
